Inconclusive results are not listed. Values without a mark were called inactive. Calls of active or inactive are those of the source. Calls follow the shape of the dose curve; as a rule, active = well fitted cell-killing curve with a large enough effect; inconclusive = small, poorly fitted or top-dose-only effect, or effect the other way; inactive = no such curve, though single readings can be large or run the other way.
Assay: Quantitative highthroughput screen to assess conditional lethalithy of SEM cells grown in Human Plasma-Like Medium with dialyzed fetal bovine serum (HPLM+ds) (AID 1963882); also: nearly all actives have a fitted effect of over 35% in size
Details: SEM B-ALL cells in HPLM+ds, CellTiter-Glo viability, 48 h; series mostly up to 45.8 µM; viability: at the top concentration
Description: Assay Provider: Jason Cantor Ph.D.
Department of Biochemistry
University of Wisconsin-Madison, Madison, WI, USA
Chemical screening studies have identified drug sensitivities across hundreds of cancer cell lines but most putative therapeutics fail to translate. Discovery and development of drug candidates in models that more accurately reflect nutrient levels in human blood is a major challenge. Here we performed high-throughput screens in conventional versus Human Plasma-Like Medium (HPLM) to identify compounds that were "missed" when screening using the artificial culture condition. Sets of conditional anticancer compounds spanned phases of clinical development and included non-oncology drugs were assessed. […] We also traced conditional phenotypes for several chemotherapeutics to availability of HPLM-specific metabolites and confirmed others for compounds whose reported targets are encoded by nonessential genes. Our findings establish generalizable strategies for exploiting conditional lethality in HPLM to reveal therapeutic candidates and mechanisms of action in cancer cells.
Described herein are the results of each viability screens against three cell lines: NOMO1 (an acute myeloid leukemia cell line); P12-Ichikawa (a T-cell acute lymphoblastic leukemia); and SEM (a B-cell ALL). Each assay was screened using 3 different cell culture media: homemade human plasma-Like medium with 10% dialyzed fetal bovine serum (HPLM+ds); RPMI1640 with 10% untreated FBS and 5mM glucose (RPMI+s); and RPMI1640 with 10% dialyzed fetal bovine serum and 5 mM glucose (RPMI+ds).
PROTOCOL TABLE (as described by Inglese J, Shamu CE and Guy RK. 2007)
SEQUENCE No. (e.g., 1, 2, 3, etc.); […] (e.g., Cells, Incubation, Reagent, etc.); VALUE and DESCRIPTION.
1; Cells; 5 uL; white, solid bottom 1536-well Greiner assay plate.
2; Compounds; 23 nL; Kalypsis pin tool (Wako USA) equipped with a 1536-well pin head to transfer to the assay plates.
3; Incubation; 48 hours; 37C incubation.
4; Reagent; 3 uL; CellTiter Glo (Promega).
5; Incubation; 5 min, room temperature
6; Detection; Luminescence, Viewlux PerkinElmer.
NOTES (numbers refer to Sequence numbers above)
1. Briefly, 5 ul of cell reagent was dispensed using a Multidrop Combi Dispenser. The NOMO1 and SEM cells were plated at 500 cells/well and the P12-Ichikawa line at 1000 cells/well.
2. After seeding the cells, 23 nL of MIPE 4.1 library compounds (in DMSO) were added to each plate using a Kalypsys 1536 Pintool dispenser. Bortezomib at final concentration of […] and DMSO were added to each plate as positive and negative controls respectively. For each screen, MIPE 4.1 compounds were added over an eleven-point concentration range […] in 3-fold dilutions.
3. Each plate was covered with a stainless steel gasketed lid to prevent evaporation and incubated for 48 hour at 37C, 95% relative humidity, and 5% CO2.
4-5. Three microliter CellTilter-GloTM luminescent substrate mix (Promega) reagent was added to the assay plate and incubated at room temperature for 5 min.
6. The luminescence signal was measured using a ViewLux (PerkinElmer) multiplate reader with a 2 second exposure time per plate. Data for each compound were normalized as percent viability such that measurements for DMSO and the empty well controls in each plate were defined as 100% and 0%, respectively.
In the case of `CC(C)N(CCNC(=O)CN1CCCC1=O)C(C)C`, the “viability” value is reported as 97.6%. With `C[C@@H]1CC[C@@]2(OC1)O[C@H]1C[C@H]3[C@@H]4CC=C5C[C@@H](O[C@@H]6O[C@H](CO)[C@@H](O[C@@H]7O[C@@H](C)[C@H](O)[C@@H](O)[C@@H]7O)[C@H](O)[C@@H]6O[C@@H]6O[C@@H](C)[C@H](O)[C@@H](O)[C@@H]6O)CC[C@]5(C)[C@@H]4CC[C@]3(C)[C@@H]1[C@H]2C` the Potency was 18.7 µM (active). For `CN[C@@H]1Cc2cccc3[nH]c(=O)n(c23)C1`, the “viability” value was 96.8%. In the case of `C[C@@H]1[C@H](O)[C@@H](C)C=CC=CCCC=CC=CC=CC=C[C@H](O[C@H]2O[C@@H](C)[C@H](O)[C@@H](N)[C@@H]2O)CC2O[C@](O)(C[C@@H](O)[C@H](O)CC[C@@H](O)C[C@@H](O)C[C@@H](O)CC(=O)O[C@H]1C)C[C@H](O)[C@H]2C(=O)O`, the “viability” value is reported as 110%. In the case of `CNCC(O)c1ccc(O)cc1` (stereo not given), the “viability” value is reported as 89.3%. For `C#CC1(O)CCC2C3CCC4=CC(=O)CCC4(C)C3CCC21C` (stereo not given), the “viability” value was 107%. In the case of `CN(C)CCN(C)CCc1ccc(Cl)c(Cl)c1`, the “viability” value is reported as 90.6%. In the case of `Oc1ccc2c3c1O[C@H]1c4[nH]c5c(c4C[C@@]4(O)[C@@H](C2)N(CC2CC2)CC[C@]314)C[C@@]1(O)[C@H]2Cc3ccc(O)c4c3[C@@]1(CCN2CC1CC1)[C@H]5O4`, the “viability” value is reported as 108%. In the case of `C[C@]12CCC(=O)C=C1CC[C@@H]1[C@H]3CC[C@](C)(O)[C@@]3(C)CC[C@@H]12`, the “viability” value is reported as 86.7% [at 92.2 µM]. With `COC1=C[C@@H]2[C@@H]3Cc4ccc(OC)c(O)c4[C@]2(CCN3C)CC1=O` the “viability” value was 98.8%. With `CCNC(=O)C[C@@H]1N=C(c2ccc(Cl)cc2)c2cc(OC)ccc2-n2c(C)nnc21` the Potency was 0.935 µM (active). With `CCOc1ccccc1-n1c(C(C)N2CCN(C(=O)COc3ccc(Cl)cc3)CC2)nc2ccccc2c1=O` (stereo not given) the Potency was 1.05 µM (active). In the case of `C#C[C@]1(O)C=C[C@@H]2[C@@H]3CCC4=CC(=O)CC[C@@H]4[C@H]3CC[C@@]21CC`, the “viability” value is reported as 113%. For `c1ccc2c(CN3CCNCC3)cccc2c1`, the “viability” value was 86.2%. With `CC(N[C@H]1C[C@H]1c1ccccc1)c1ccc2c(c1)OCCO2` (stereo not given in full) the “viability” value was 91.8%. For `COc1ccc2c(c1)[C@]13CCCCC1C(C2)N(C)CC3` (stereo not given in full), the “viability” value was 118%. In the case of `O=C1C=CC[C@@H]2[C@H]3CCCN4CCC[C@@H](CN12)[C@@H]34`, the “viability” value is reported as 103%. With `CC1=C(O)C(=O)C=C2C1=CC=C1[C@@]2(C)CC[C@@]2(C)[C@@H]3C[C@](C)(C(=O)O)CC[C@]3(C)CC[C@]12C` the Potency was 2.64 µM (active). For `c1cc2c(cc1[C@H]1OC[C@H]3[C@H]1CO[C@H]3c1ccc3c(c1)OCO3)OCO2`, the “viability” value was 70.8%. In the case of `Cc1sc2c(c1C)C(c1ccc(Cl)cc1)=N[C@@H](CC(=O)OC(C)(C)C)c1nnc(C)n1-2`, the Potency is reported as 0.166 µM (active). For `O=c1[nH]c2ccc(Cl)cc2c(N[C@@H]2CN3CCC2CC3)c1-c1nc2ccccc2[nH]1`, the Potency was 0.0418 µM (active). For `Cn1c(CCCC(=O)O)nc2cc(N(CCCl)CCCl)ccc21`, the “viability” value was 89.8%. In the case of `NC1CC1c1ccccc1` (stereo not given), the “viability” value is reported as 91.5%. For `CC=C(C)C(=O)N[C@@H](c1ccccc1)[C@@H](O)C(=O)O[C@H]1C[C@@]2(O)[C@@H](OC(=O)c3ccccc3)[C@@H]3[C@]4(OC(C)=O)CO[C@@H]4C[C@H](O)[C@@]3(C)C(=O)[C@H](OC(C)=O)C(=C1C)C2(C)C`, the “viability” value was 21.9%. In the case of `CC(=O)Nc1ccc(OC[C@](C)(O)C(=O)Nc2ccc([N+](=O)[O-])c(C(F)(F)F)c2)cc1`, the “viability” value is reported as 65.7%. For `C1=C2CCCN[C@H]2[C@@H]2C[C@H]1[C@@H]1CCCCN1C2`, the “viability” value was 97.3%. With `CC(C)N[C@@H]1CCn2c(=O)[nH]c3cccc(c32)[C@@H]1O` the “viability” value was 100%. For `Clc1ccccc1C(c1ccccc1)(c1ccccc1)n1cccn1`, the “viability” value was 110%. In the case of `COc1cc2cc(c1Cl)N(C)C(=O)C[C@H](OC(=O)C(C)C)[C@]1(C)O[C@H]1[C@H](C)[C@@H]1C[C@@](O)(NC(=O)O1)[C@H](OC)C=CC=C(C)C2`, the “viability” value is reported as 2.42%. In the case of `COC[C@H]1OC(=O)c2coc3c2[C@@]1(C)C1=C(C3=O)C2CCC(=O)[C@@]2(C)C[C@H]1OC(C)=O` (stereo not given in full), the “viability” value is reported as 105%. For `CC(O)(CS(=O)(=O)c1ccc(F)cc1)C(=O)Nc1ccc(C#N)c(C(F)(F)F)c1` (stereo not given), the “viability” value was 75.3%. With `Cc1nc(-c2ccc(-c3ccc(C(=O)N4CCc5cc6c(cc54)C4(CCN(C)CC4)CO6)cc3)c(C)c2)no1` the “viability” value was 105%. For `CCN(CC)C(=O)c1ccc(C2=CC3(CCNCC3)Oc3cccc(O)c32)cc1`, the “viability” value was 82.1%. In the case of `CCCC(C)(COC(N)=O)COC(=O)NC(C)C` (stereo not given), the “viability” value is reported as 104%. With `CN(C)[C@@H]1C(=O)C(C(N)=O)=C(O)[C@@]2(O)C(=O)C3=C(O)c4c(O)cccc4[C@@](C)(O)[C@H]3C[C@@H]12` the “viability” value was 94.2%. In the case of `COc1ccc2c(c[n+](C)c3c4cc5c(cc4ccc23)OCO5)c1OC`, the Potency is reported as 14.8 µM (active). For `C[C@]12Cc3cn[nH]c3C[C@@H]1CC[C@@H]1[C@H]2CC[C@@]2(C)[C@H]1CC[C@]2(C)O`, the “viability” value was 94.6%. In the case of `C=C(C)[C@H]1Cc2c(ccc3c2O[C@@H]2COc4cc(OC)c(OC)cc4[C@@H]2C3=O)O1`, the Potency is reported as 5.26 µM (active). For `Cc1cc(SCc2sc(-c3ccc(C(F)(F)F)c(F)c3)nc2C)ccc1OCC(=O)O`, the “viability” value was 99.5%. With `CC(C)(O)C=CC(=O)[C@](C)(O)[C@H]1[C@H](O)C[C@]2(C)[C@@H]3CC=C4[C@@H](C=C(O)C(=O)C4(C)C)[C@]3(C)C(=O)C[C@@]12C` the Potency was 0.059 µM (active).
Potency is read from the fitted curve at half-maximal effect.
